Reference: PubChem BioAssay
Calls of active or inactive are those of the source. Unless noted, the rule behind the calls is not given here.

Key:
[1] = compound effects on lung adenocarcinoma cell viability – A549, calcein-AM fluorescence, 48 h, basal, profiling panel (AID 1162); conditions: higher = more signal; note: test concentration not given here
[2] = compound effects on differentiated 3T3-L1 adipocyte viability – cell-based, 3T3-L1 adipocytes, calcein-AM fluorescence, 48 h, basal, profiling panel (AID 1163); conditions: 3T3-L1 adipocytes viability, higher = more signal; note: test concentration not given here
[3] = compound effects on hepatocellular carcinoma cell viability – HepG2, calcein-AM fluorescence, 48 h, basal, profiling panel (AID 1164); conditions: higher = more signal; note: test concentration not given here
[4] = compound effects on multiple myeloma cell viability – MM1S, calcein-AM fluorescence, 48 h, basal, profiling panel (AID 1165); conditions: higher = more signal; note: test concentration not given here
[5] = calcein-AM signal in unstimulated myeloma cells – cell-based, calcein-AM fluorescence, 48 h, PK04 Diversity Set, profiling panel (AID 1166); conditions: RPMI8226 myeloma viability, higher = more signal;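 note: cells grown under basal conditions without added stimulus; test concentration not given here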
[6] = JC-1 mitochondrial signal, unstimulated HepG2 cells – cell-based, JC-1 fluorescence, 24 h, 100 nL compound, profiling panel (AID 1167); conditions: HepG2 mitochondrial potential, higher = more signal; note: test concentration not given here
[7] = JC-1 mitochondrial signal, unstimulated adipocytes – cell-based, JC-1 fluorescence, 3T3-L1 adipocytes, 24 h, 100 nL compound, profiling panel (AID 1168); conditions: JC-1 mitochondrial fluorescence, higher = more signal, called active from +8 up or from −8 down; note: test concentration not given here
[8] = JC-1 mitochondrial signal, unstimulated myeloma cells – cell-based, JC-1 fluorescence, RPMI8226, 24 h, 100 nL compound, profiling panel (AID 1169); conditions: JC-1 mitochondrial potential fluorescence, higher = more signal; note: test concentration not given here
[9] = JC-1 mitochondrial signal, unstimulated MM1S myeloma – cell-based, JC-1 fluorescence, 24 h, 100 nL compound, profiling panel (AID 1170); conditions: MM1S mitochondrial potential, higher = more signal; note: test concentration not given here
[10] = resazurin metabolic signal in A549 cells – cell-based, resazurin fluorescence, 24 h, PK04 Diversity Set, profiling panel (AID 1171); conditions: A549 viability, higher = more signal, called active from +8 up or from −8 down; note: test concentration not given here
[11] = resazurin metabolic signal in HepG2 cells – cell-based, resazurin fluorescence, 24 h, PK04 Diversity Set, profiling panel (AID 1172); conditions: HepG2 viability, higher = more signal; note: test concentration not given here
[12] = budding yeast growth changes without added modifier – OD600, strain BY4716, 24 h, basal condition, primary screen (AID 1173); conditions: S. cerevisiae BY4716 growth, OD600, 24 h; higher = more signal, called active from +8 up or from −8 down
[13] = viability profiling in MM1S myeloma cells – cell-based, resazurin fluorescence, basal, 24 h, PK04 Diversity Set, profiling panel (AID 1174); conditions: higher = more signal, called active from +8 up or from −8 down; note: test concentration not given here
[14] = biological target: Dihydroorotate dehydrogenase (quinone), mitochondrial (Plasmodium falciparum (isolate 3D7)) (UniProt Q08210); test: inhibition of P. falciparum DHODH – biochemical, C-terminal His tag, absorbance 600 nm, primary screen (AID 1175); conditions: PfDHODH enzyme, DCIP absorbance 600 nm; higher = more signal, called active from +8 up or from −8 down;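 note: recombinant parasite enzyme with a five histidine tag at its C terminus; test concentration not given here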
Sequence of Dihydroorotate dehydrogenase (quinone), mitochondrial (Plasmodium falciparum (isolate 3D7)) (Q08210 whole entry, looked up): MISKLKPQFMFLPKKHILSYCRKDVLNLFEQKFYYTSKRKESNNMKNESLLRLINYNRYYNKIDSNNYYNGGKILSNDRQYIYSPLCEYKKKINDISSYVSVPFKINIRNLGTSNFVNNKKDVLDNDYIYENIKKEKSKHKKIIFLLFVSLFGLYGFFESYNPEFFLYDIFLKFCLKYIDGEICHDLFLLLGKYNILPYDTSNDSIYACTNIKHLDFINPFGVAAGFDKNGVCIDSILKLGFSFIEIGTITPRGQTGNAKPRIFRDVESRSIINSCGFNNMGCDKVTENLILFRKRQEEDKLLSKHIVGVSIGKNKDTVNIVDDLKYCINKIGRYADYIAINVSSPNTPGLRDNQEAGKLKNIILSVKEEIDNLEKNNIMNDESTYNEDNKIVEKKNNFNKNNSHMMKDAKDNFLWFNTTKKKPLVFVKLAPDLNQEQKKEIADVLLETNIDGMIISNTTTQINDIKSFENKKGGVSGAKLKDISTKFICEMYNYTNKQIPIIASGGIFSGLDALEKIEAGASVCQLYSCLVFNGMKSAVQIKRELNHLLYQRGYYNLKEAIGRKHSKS

[15] = inhibition of PAO1 biofilm formation – strain PAO1, LB-PBS medium, absorbance 600 nm, primary screen (AID 1176); note: test concentration not given here; conditions: P. aeruginosa PAO1 growth/biofilm, A600, 12 h; higher = more signal
[16] = growth modulation of vineyard yeast isolate – strain RM11-1a, OD600, basal, 24 h, primary screen (AID 1177);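 note: cultures grown under basal conditions with no added stressor; test concentration not given here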; conditions: S. cerevisiae RM11-1a growth, OD600, 24 h; higher = more signal, called active from +8 up or from −8 down
[17] = growth of efflux-deficient E. coli DRC39 – strain DRC39, OD650, 24 h, E. coli filamentation inducers, primary screen (AID 1178);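 note: growth measured as culture turbidity by optical density at 650 nm; test concentration not given here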; conditions: E. coli DRC39 acrAB, higher = more signal, called active from +8 up or from −8 down
[18] = growth of efflux-deficient E. coli DRC39 – strain DRC39, OD650, 48 h, E. coli filamentation inducers, primary screen (AID 1179);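 note: screen aims at cell division blockers that make cells filament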; conditions: E. coli DRC39 delta-acrAB growth, higher = more signal, called active from +8 up or from −8 down
[19] = viability profiling in RPMI8226 myeloma cells – cell-based, resazurin fluorescence, basal, 24 h, PK04 Diversity Set, profiling panel (AID 1180); conditions: higher = more signal;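 note: RPMI8826 multiple myeloma cell line at 5000 cells per well; test concentration not given here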
[20] = biological target: E3 ubiquitin-protein ligase XIAP (Homo sapiens) (UniProt P98170); test: small molecules binding XIAP protein – biophysical, small-molecule microarray, fluorescence 635 nm, primary screen (AID 1181); conditions: higher = more signal;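 note: score merges 667 nm emission and signal to noise over triplicate slides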
Sequence of E3 ubiquitin-protein ligase XIAP (Homo sapiens) (P98170 whole entry, looked up): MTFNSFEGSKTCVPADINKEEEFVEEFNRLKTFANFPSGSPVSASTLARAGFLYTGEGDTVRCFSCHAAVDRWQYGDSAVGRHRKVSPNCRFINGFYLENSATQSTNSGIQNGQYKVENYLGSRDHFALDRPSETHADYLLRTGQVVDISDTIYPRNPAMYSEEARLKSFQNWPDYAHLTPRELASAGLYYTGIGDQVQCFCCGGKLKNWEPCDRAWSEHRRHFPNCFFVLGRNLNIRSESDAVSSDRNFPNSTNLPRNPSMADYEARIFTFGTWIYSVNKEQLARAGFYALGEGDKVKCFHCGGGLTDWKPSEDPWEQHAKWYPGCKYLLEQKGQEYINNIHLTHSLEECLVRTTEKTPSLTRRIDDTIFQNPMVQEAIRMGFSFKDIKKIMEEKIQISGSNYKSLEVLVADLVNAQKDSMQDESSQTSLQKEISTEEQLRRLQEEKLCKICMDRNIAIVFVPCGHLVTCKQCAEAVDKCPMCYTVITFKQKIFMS

CC(C)(C)OC(=O)CC[C@@]1(C(=O)N2CCOCC2)N=C(c2ccc(OCCCO)cc2)O[C@@H]1c1ccccc1N=[N+]=[N-]
z-score [1]: 0.962
z-score [2]: 0.122
z-score [3]: 0.169
z-score [4]: -0.49
z-score [5]: 0.338
z-score [6]: 2.09
z-score [7]: 5.5 (inactive)
z-score [8]: -0.499
z-score [9]: -1.03
z-score [10]: 0.716 (inactive)
z-score [11]: 0.725
z-score [12]: 0.297 (inactive)
z-score [13]: -0.894 (inactive)
composite z-score [14]: 0.668 (inactive)
z-score [15]: -0.596 (inactive)
z-score [16]: 1.1 (inactive)
z-score [17]: 0.611 (inactive)
z-score [18]: 1.52 (inactive)
z-score [19]: 0.066
composite z-score [20]: 0.205

O=C1c2ccccc2[C@@]2(Cc3ccccc3N(Cc3ccccc3)C2=O)[C@H](c2ccc(CO)cc2)N1Cc1ccccc1C(F)(F)F
z-score [1]: 0.74
z-score [2]: 1
z-score [3]: 1.22
z-score [4]: 0.166
z-score [5]: 0.816
z-score [6]: 1.28
z-score [7]: 0.084 (inactive)
z-score [8]: -0.0385
z-score [9]: 0.29
z-score [10]: -1.16 (inactive)
z-score [11]: -0.897
z-score [12]: -0.614 (inactive)
z-score [13]: -1.28 (inactive)
composite z-score [14]: -4.41 (inactive)
z-score [15]: 0.127 (inactive)
z-score [16]: 0.349 (inactive)
z-score [17]: 0.225 (inactive)
z-score [18]: 0.429 (inactive)
z-score [19]: -0.59
composite z-score [20]: -0.148

Cc1cccc(/C=C/C=O)c1
z-score [1]: 0.175
z-score [2]: -0.49
z-score [3]: 0.486
z-score [4]: -0.127
z-score [5]: -0.46
z-score [6]: 0.895
z-score [7]: 0.898 (inactive)
z-score [8]: -0.691
z-score [9]: -0.313
z-score [10]: 0.0956 (inactive)
z-score [11]: 0.033
z-score [12]: -2.91 (inactive)
z-score [13]: -0.0488 (inactive)
composite z-score [14]: -1.16 (inactive)
z-score [15]: 0.13 (inactive)
z-score [16]: -0.181 (inactive)
z-score [17]: 0.578 (inactive)
z-score [18]: 0.35 (inactive)
z-score [19]: 0.387
composite z-score [20]: -0.0559

[N-]=[N+]=NCc1ccccc1[C@H]1OC(c2ccc(OCCCO)cc2)=N[C@@]1(Cc1ccccc1)C(=O)NCC(O)CO (stereo not given in full)
z-score [1]: 0.347
z-score [2]: -0.445
z-score [3]: 0.547
z-score [4]: -1.9
z-score [5]: -1.36
z-score [6]: 0.831
z-score [7]: -0.699 (inactive)
z-score [8]: -0.399
z-score [9]: -1.11
z-score [10]: 0.951 (inactive)
z-score [11]: 1.59
z-score [12]: -0.366 (inactive)
z-score [13]: -0.327 (inactive)
composite z-score [14]: -0.313 (inactive)
z-score [15]: 2.25 (inactive)
z-score [16]: -0.405 (inactive)
z-score [17]: -0.329 (inactive)
z-score [18]: -0.279 (inactive)
z-score [19]: -0.435
composite z-score [20]: 0.459

COCCOC(=O)N1C(=O)[C@@]2(c3ccccc31)[C@H](c1ccc(O)cc1)N1[C@H](c3ccccc3)[C@H](c3ccccc3)OC(=O)[C@H]1[C@@H]2C(N)=O
z-score [1]: 0.357
z-score [2]: 0.502
z-score [3]: 1.75
z-score [4]: 0.936
z-score [5]: 0.395
z-score [6]: -0.815
z-score [7]: 0.76 (inactive)
z-score [8]: 0.296
z-score [9]: -0.971
z-score [10]: -0.83 (inactive)
z-score [11]: -0.701
z-score [12]: 0.652 (inactive)
z-score [13]: -0.916 (inactive)
composite z-score [14]: -0.766 (inactive)
z-score [15]: 0.125 (inactive)
z-score [16]: 0.623 (inactive)
z-score [17]: 0.596 (inactive)
z-score [18]: 0.687 (inactive)
z-score [19]: -1.01
composite z-score [20]: 0.0228

CCCCCCCCCCC(O)C1C=CC2C(=O)N(c3ccccc3)C(=O)C2N1Nc1ccc([N+](=O)[O-])cc1 (stereo not given)
z-score [1]: -2.28
z-score [2]: -0.581
z-score [3]: -1.82
z-score [4]: -3.31
z-score [5]: -4.22
z-score [6]: -2.87
z-score [7]: 0.656 (inactive)
z-score [8]: -1.13
z-score [9]: -1.66
z-score [10]: 0.381 (inactive)
z-score [11]: -0.573
z-score [12]: 0.673 (inactive)
z-score [13]: -0.0843 (inactive)
composite z-score [14]: -0.838 (inactive)
z-score [15]: 0.285 (inactive)
z-score [16]: 0.0401 (inactive)
z-score [17]: -0.552 (inactive)
z-score [18]: 0.0458 (inactive)
z-score [19]: -1.11
composite z-score [20]: -0.126

[N-]=[N+]=NCc1ccccc1C[C@]1(C(=O)N2CCOCC2)N=C(c2ccc(OCCCO)cc2)O[C@H]1c1ccccc1
z-score [1]: -0.55
z-score [2]: -0.0649
z-score [3]: -1.56
z-score [4]: -2.06
z-score [5]: -4.4
z-score [6]: -0.155
z-score [7]: -0.296 (inactive)
z-score [8]: -1.16
z-score [9]: -2.08
z-score [10]: -0.832 (inactive)
z-score [11]: -0.552
z-score [12]: -0.34 (inactive)
z-score [13]: -2.29 (inactive)
composite z-score [14]: 1.44 (inactive)
z-score [15]: -0.537 (inactive)
z-score [16]: 0.328 (inactive)
z-score [17]: 0.685 (inactive)
z-score [18]: 0.694 (inactive)
z-score [19]: -4.46
composite z-score [20]: -0.0884

C=CCC(OC(C)=O)[C@@H]1[C@@H](N(Cc2ccc(-c3ccccc3)cc2)C(=O)c2ccc(C)cc2)c2cc(OCCCO)ccc2N1C(=O)c1ccc2ccccc2n1 (stereo not given in full)
z-score [1]: 3.36
z-score [2]: 0.389
z-score [3]: 1.85
z-score [4]: -0.68
z-score [5]: 1.28
z-score [6]: 3.31
z-score [7]: 0.285 (inactive)
z-score [8]: 0.0312
z-score [9]: 1.96
z-score [10]: 1.87 (inactive)
z-score [11]: 1.53
z-score [12]: -0.769 (inactive)
z-score [13]: 1.3 (inactive)
composite z-score [14]: -0.772 (inactive)
z-score [15]: 0.833 (inactive)
z-score [16]: -1.99 (inactive)
z-score [17]: 2.06 (inactive)
z-score [18]: 1.82 (inactive)
z-score [19]: 0.924
composite z-score [20]: -0.0663
